Screening data deposited in PubChem by The Scripps Research Institute Molecular Screening Center.
FBW7 act – FBW7 E3 ligase activators, primary screen, biochemical, AlphaScreen, human; AlphaScreen FBW7–phospho-cyclin E peptide binding, activator screen; hit rate 0.13% among 650,000; normalized activity (activation), % at 26.1 µM; in the data active = normalized activity above about 1.9%;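 note: purified mutant Fbw7 with reduced substrate affinity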
Target sequence (Q969H0 whole entry, looked up): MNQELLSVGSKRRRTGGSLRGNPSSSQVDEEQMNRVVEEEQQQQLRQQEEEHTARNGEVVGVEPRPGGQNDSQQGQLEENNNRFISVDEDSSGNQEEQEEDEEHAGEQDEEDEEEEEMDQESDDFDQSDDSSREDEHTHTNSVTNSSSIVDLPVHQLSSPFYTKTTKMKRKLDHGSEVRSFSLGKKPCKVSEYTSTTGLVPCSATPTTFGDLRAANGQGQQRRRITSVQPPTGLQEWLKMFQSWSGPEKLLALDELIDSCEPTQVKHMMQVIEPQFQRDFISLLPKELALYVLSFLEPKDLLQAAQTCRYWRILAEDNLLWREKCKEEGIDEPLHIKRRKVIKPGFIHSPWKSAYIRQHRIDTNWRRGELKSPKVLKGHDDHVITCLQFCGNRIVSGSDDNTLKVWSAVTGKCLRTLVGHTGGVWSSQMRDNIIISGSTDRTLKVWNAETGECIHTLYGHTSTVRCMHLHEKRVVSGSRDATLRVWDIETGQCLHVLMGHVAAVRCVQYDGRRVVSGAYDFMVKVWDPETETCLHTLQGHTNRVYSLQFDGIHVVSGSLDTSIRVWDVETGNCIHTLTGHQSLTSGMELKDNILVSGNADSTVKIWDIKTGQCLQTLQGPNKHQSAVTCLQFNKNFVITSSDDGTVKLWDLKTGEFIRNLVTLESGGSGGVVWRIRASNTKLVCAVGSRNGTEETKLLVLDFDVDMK
GPR151 ag – activators of human GPR151, primary screen, cell-based, PathHunter beta-arrestin, luminescence; G-protein coupled receptor 151 (Homo sapiens), Q8TDV0; PathHunter beta-arrestin GPR151 cells; activation, % at 11.2 µM; hit rate 1% among 650,000; AID 1508602, 2020; in the data active = activation above about 4.9%;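 note: 0% = median of compound wells and 100% = cells with positive control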
TEAD-YAP block – TEAD-YAP interaction inhibition, primary screen, TEAD-YAP interaction inhibitor project, luminescence, HEK-TIYL cells; TEAD-Gal4/YAP UAS-luciferase luminescence; inhibition, % at 9.12 µM; hit rate 1.4% among 640,000; in the data active = inhibition above about 32%;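 note: 0% = median of test compound wells and 100% = reference inhibitor wells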
MITF inh – MITF inhibitors, primary screen, biochemical, AlphaScreen, human. AlphaScreen MITF homodimerization, bead proximity signal. inhibition, % at 2.6 µM. hit rate 0.91% among 650,000. AID 1259374, 2018; in the data active = inhibition above about 50%;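 note: 0% = vehicle wells with protein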
An asterisk follows results filed as active. Shown are actives, neighbours in structure and some others; about 3.5% of the full set was active somewhere.

SMILES	FBW7 act	GPR151 ag	TEAD-YAP block	MITF inh
O=C(Nc1c2c(nn1-c1ccc(F)cc1)CSC2)c1cccc([N+](=O)[O-])c1	-0.1	0.0	5.2	-6.3
CN(C)c1ccc(C(=O)c2ccc(N(C)C)c3ccccc23)cc1	-0.1	1.2	49.9*	0.9
COc1ccc([N+](=O)[O-])cc1/C=N/N(CCO)C1=NS(=O)(=O)c2ccccc21	0.0	2.1	-3.2	14.5
COC(=O)CSC1=C(C#N)C(c2cccc(F)c2)CC(=O)N1 (configuration not stated)	0.1	0.9	45.9*	20.0
CC(NC(=O)c1ccccc1Br)c1n[nH]c(=S)n1C (configuration not stated)	-0.1	0.8	2.3	-14.6
Oc1ccccc1/C=N\Nc1ncc(F)c(N2CCOCC2)n1	-0.6	0.1	-27.1	87.6*
O=[N+]([O-])c1cc(/C=N\Nc2nccs2)ccc1O	-0.4	0.4	0.1	95.5*
Cc1ccc(Nc2ccc3nonc3c2[N+](=O)[O-])cc1C	-0.2	-0.1	0.6	6.1
CCOc1cc(CN2CCC(n3cc(C(=O)NCC(C)C)nn3)CC2)ccc1O	0.1	1.3	7.4	0.0
CN(C)c1ccc(C(=O)c2cc3ccccc3o2)cc1	-0.1	-0.8	-51.8	-3.1
COc1ccc(C2Nc3ccccc3S(=O)(=O)N2Cc2ccccc2)cc1[N+](=O)[O-] (configuration not stated)	-0.1	0.4	-3.4	-7.2
Cc1sc2ncn(CC(=O)NCC(=O)NCc3ccccn3)c(=O)c2c1C	0.1	-0.6	-1.6	14.3
Cc1sc2nc(C)n(C3CCN(C(=O)Cc4c[nH]c5ccccc45)CC3)c(=O)c2c1C	0.0	3.0	-0.6	-9.0
COCCCNc1ncnc2scc(-c3ccccc3)c12	0.1	2.0	59.1*	2.4
CCN(CC)C(=O)Cn1cnc2sc(C(=O)Nc3ccc(Cl)cc3)c(C)c2c1=O	0.7	0.5	-38.2	11.1
COC(=O)c1ccc(CSc2nnc(-c3ccc(OC)cc3)o2)o1	0.9	1.3	-14.9	24.4
CC1=C(C(=O)N2CCC(CCC(=O)N(C)Cc3ccccc3)CC2)OCCO1	-0.1	-0.9	-11.8	-0.7
Cc1oc(C)c2c(=O)cc(-c3ccc(O)c(O)c3)cc(O)c12	-1.0	0.0	3.9	86.9*
CCN(CC)c1nc(NCc2cccc(C(F)(F)F)c2)nc(Nc2ccc(C(F)(F)F)cc2)n1	0.1	0.4	6.0	8.4
OCCN1CCN(c2cc(-c3ccncc3)nc(-c3ccccc3)n2)CC1	-0.2	0.3	-1.4	-33.1
COc1ccc(CNc2ccnc3c(-c4ccc(OC)cc4)cnn23)cc1	0.0	1.5	11.6	-0.7
Cc1nc2ccccn2c1-c1csc(Nc2ccc(Cl)cc2)n1	-0.1	0.4	43.6*	7.6
CSc1cccc(NC(=O)CN(c2ccc(Oc3ccccc3)cc2)S(C)(=O)=O)c1	0.1	-0.1	-21.0	0.5
CCOC(=O)N1CCc2c(sc(NCc3cccc(OC)c3OC)c2C(=O)Nc2ccc(OC)cc2OC)C1	-0.5	-0.4	36.9*	30.6
Cc1cc(C)cc(OCC(=O)Nc2ccc(F)c([N+](=O)[O-])c2)c1	0.0	3.5	36.9*	2.8
SMILES	FBW7 act	GPR151 ag	TEAD-YAP block	MITF inh
COc1ccc(C(=O)N(CC(C)C)c2nnc(-c3cccnc3)s2)cc1OC	-0.1	0.3	-52.5	11.4
O=C(N/N=C/c1c2ccccc2cc2ccccc12)C(=O)Nc1ccccc1F	0.0	0.7	-0.2	6.5
O=C(Nc1ccc(O)cc1)c1cccc(N2C(=O)c3cccc([N+](=O)[O-])c3C2=O)c1	-0.1	-0.9	15.2	-7.6
CCN(CC)CCOCCOc1c(C)cc(C)cc1C	-0.1	-0.7	-1.0	1.6
COC(=O)c1c(C)oc2ccc(NS(=O)(=O)c3ccc(OC)cc3)cc12	-0.1	-0.4	72.4*	-22.1
O=C(c1cc([N+](=O)[O-])ccc1Cl)N1CCN(c2cccc(Cl)c2)CC1	0.0	-0.8	32.3*	-12.4
CCOC(=O)CSC1=C(C#N)C(c2ccc(C)cc2)CC(=O)N1 (configuration not stated)	0.1	-0.6	1.0	8.8
OCC1CCCN1c1nc(NCCN2CCOCC2)c2ncn(-c3ccsc3)c2n1 (configuration not stated)	0.0	-0.3	60.8*	12.4
COc1ccc(C(=O)Nc2nc3c(cc4c5c(cccc53)CC4)s2)cc1OC	2.0*	-0.6	-3.1	17.4
O=C(N/N=C/c1c2ccccc2cc2ccccc12)C(=O)NC1CC1	1.3	1.0	56.9*	-4.2
Cc1cc(C(=O)Nc2ccc(Cl)cc2)c(C)o1	0.1	-2.8	-68.0	7.4
O=C(O)CCCN1C(=O)CSC1=S	-0.1	1.8	57.3*	0.1
COc1ccc(O)c(/C=N/NC(=O)c2cncc(Br)c2)c1	-0.1	-0.1	81.0*	-41.3
Cc1oc2cc(OCCN3CCOCC3)ccc2c(=O)c1-c1ccc(Br)cc1	0.1	0.6	36.8*	-2.7
O=c1c(CN2CCN(Cc3ccccc3)CC2)coc2ccccc12	-0.1	-1.6	67.0*	42.6
O=C(c1n[nH]c(=O)c2ccccc12)N1CCN(c2cccc(Cl)c2)CC1	-0.2	-0.2	55.3*	-5.1
COc1ccc(-n2nc([N+](=O)[O-])c(=Nc3ccccc3)n2O)cc1	-0.1	-0.4	54.2*	10.6
CCN(CC)c1ccc(/C=N\Nc2ncc(F)c(N3CCOCC3)n2)c(O)c1	-0.6	0.0	37.3*	61.8*
Fc1cncc(-c2ccnc(Nc3ccc(-c4cnn(CCN5CCOCC5)c4)cc3)n2)c1	0.4	1.9	-3.8	10.0
Cc1cc(C)cc(N=c2c([N+](=O)[O-])nn(-c3ccc4c(c3)OCCO4)n2O)c1	-0.3	2.1	-2.9	8.6
OCCNc1nc(N2CCCC2CO)nc2c1ncn2-c1ccccc1 (configuration not stated)	-0.1	-1.4	54.5*	3.4
O=C(Nc1cccnc1)C(=O)Nc1ccc2c(c1)OCCO2	0.0	-6.1	58.9*	21.9
C(=N\Nc1ccccn1)/c1sc(N2CCCCC2)nc1-c1cccs1	0.2	-0.8	67.1*	5.0
COc1ccc(NC(=O)c2cc3nc(-c4ccc(F)cc4)cc(C(F)(F)F)n3n2)cc1OC	1.3	-0.1	-0.7	18.0
Cc1ccccc1-c1cnnc(NCc2cc(-c3ccccc3)on2)n1	0.3	-2.3	-3.2	18.0
